HEK293 tox = cytotoxic in the GLP-1 receptor inverse agonist counter-screen. HEK293 cAMP-luciferase reporter cells, luminescence, 24 h. Potency, µM (top dose mostly 38.3 µM), hits mostly inhibitors. 410,000 compounds, 0.13% hits. AID 624418;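 also: loss of luciferase light is scored as toxicity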
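Cells in DMEM/10% Nu serum/1% pen-strep, 1536-well format. Pre-incubated 12 h, dosed with 23 nL compound, incubated a further 24 h. Luciferase detection, 12 min at room temp, luminescence.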
RORgamma inh = blocks mouse ROR gamma transcriptional activity; Potency, µM (highest dose often 53.6 µM), usual class: inhibitors; Drosophila S2 Gal4-RORgamma UAS-luciferase reporter, 20 h; AID 2551; 310,000 compounds, 5.4% hits; P51450; also: nearly all actives have a fitted effect of over 60% in size
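Compounds are pin-transferred onto Drosophila Schneider cells expressing a copper-inducible Gal4–ROR gamma transactivation domain fusion. After 1 hr, copper sulfate is added to 700 uM final; luciferase is read 20 hr later.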
Gal4-VP16 FLuc = inhibits Gal4-VP16 luciferase reporter, ROR gamma counter-screen; 310,000 compounds, 3.5% hits; Drosophila S2 Gal4-VP16 UAS-luciferase, luminescence, 20 h; Potency, µM (top dose mostly 53.6 µM), actives largely listed as inhibitors;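 also: Gal4-VP16 expression switched on by copper sulfate through the metallothionein promoter; nearly all actives have a fitted effect of over 50% in size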
GLP1R inv ag = GLP-1 receptor (human) inverse agonism; P43220; HEK293 GLP-1R CRE-luciferase, luminescence, 24 h; GLP-1R form is constitutively active; Potency, µM (series often up to 38.3 µM), hits mostly inhibitors; 410,000 compounds, 1.6% hits; AID 624417; also: nearly all actives have a fitted effect of over 55% in size
Target sequence (P43220 whole entry, looked up): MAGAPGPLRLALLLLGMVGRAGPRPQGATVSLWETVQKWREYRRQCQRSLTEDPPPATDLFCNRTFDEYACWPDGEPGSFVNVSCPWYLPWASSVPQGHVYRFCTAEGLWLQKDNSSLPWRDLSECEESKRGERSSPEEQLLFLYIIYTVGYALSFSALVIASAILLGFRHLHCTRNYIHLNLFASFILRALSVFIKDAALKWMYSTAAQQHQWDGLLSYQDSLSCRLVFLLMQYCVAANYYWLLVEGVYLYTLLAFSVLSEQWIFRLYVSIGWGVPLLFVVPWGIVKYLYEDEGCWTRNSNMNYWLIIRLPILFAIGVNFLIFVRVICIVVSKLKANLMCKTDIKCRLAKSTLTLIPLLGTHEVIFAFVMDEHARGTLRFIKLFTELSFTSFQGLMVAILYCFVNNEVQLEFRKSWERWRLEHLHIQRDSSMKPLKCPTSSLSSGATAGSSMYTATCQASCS
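HEK293 cells stably co-expressing a cAMP-responsive luciferase reporter and constitutively active GLP-1R were seeded, incubated 12 h, then exposed to compounds for 24 h at 37 C. Luminescence was read 12 min after detection reagent; inverse agonists lower signal.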
GLP1R ag = GLP-1 receptor (human) agonism; HEK293 GLP-1R CRE-luciferase, luminescence, 4-6 h; cells express a hypersensitive GLP-1R form; 380,000 compounds, 0.007% hits; Potency, µM (top dose mostly 45.6 µM), hits mostly activators
Numbers stand for hits; i = inactive; ? = inconclusive; nt = not tested or not shown; ! = a repeat was not active; [ ] = another dose, or the depositor's remark. Hits are enriched below; roughly 5.9% of the tested compounds scored in any of these assays. Calls follow the shape of the dose curve; as a rule, active = well fitted curve in the direction sought with a large enough effect; inconclusive = small, poorly fitted or top-dose-only effect, or another doubt; inactive = no such curve, though single readings can be large; an effect the other way counts as inactive or inconclusive.

SMILES | HEK293 tox | RORgamma inh | Gal4-VP16 FLuc | GLP1R inv ag | GLP1R ag
Cc1ccccc1OCC(=O)N/N=C/c1ccccn1 | i | 14µM | i | i | i
Nc1[nH]c(N=NC(=O)c2ccc(Cl)cc2)c2ccccc12 | i | 5.6µM | ? | i | i
Cc1onc(-c2ccccc2)c1C(=O)N/N=C/C=C/c1ccccc1 | i | 2.2µM | 3.2µM | i | i
COc1cc(NC(=S)NC(=O)c2ccc(C(C)(C)C)cc2)ccc1NC(=O)c1cccs1 | i | 3.16µM | 3.55µM | ? | i
CCOc1ccccc1NC(=S)N(CCCN1CCOCC1)Cc1cn(C)c2ccccc12 | i[1.53 µM] | 11µM | ? | ? | i
COc1ccc(Cl)cc1NC(=O)CN(C)CC(=O)Nc1c(C)n(C)n(-c2ccccc2)c1=O | i | nt | nt | 10µM | i
CCOC(=O)C(CCc1ccccc1)NC(C)C(=O)N1CCCC1C(=O)O (configuration not stated) | nt | i | i | nt | nt
O=C(NCc1cc([N+](=O)[O-])ccc1O)c1cccnc1Sc1ccccc1 | i | 10µM | 11µM | i | i
FC(F)(F)c1cnc(-c2cnc(-c3ccccn3)nc2)c(Cl)c1 | i | 5.6µM | i | ? | i
CC(=O)c1cccc(NC(=S)NC(=O)c2cccc(C)c2)c1 | i | 7.94µM | ? | i | i
CCn1nnc(NC(=O)c2ccc(C(C)(C)C)cc2)n1 | i | 13µM | 13µM | ? | i
COc1ccc(Nc2ncnc3sccc23)cc1OC | i | i | i | i | i
COc1cc(/C=N/NS(=O)(=O)c2ccc(C)cc2)ccc1OCc1cccc(C(=O)O)c1 | i | ? | i | 3.16µM | i
Cc1ccc2nc(Nc3nc(-c4ccccc4)cc(=O)[nH]3)nc(C)c2c1 | i | ? | 13µM | i | i
CCCOCC(C)OCC(C)O (configuration not stated) | nt | i | i | nt | nt
CC(C)NC(=S)NC(=O)c1ccc(Cl)cc1Cl | i | 8.91µM | 10µM | ? | i
CC(C)Cn1c(N)c(C(=O)CSc2ccc3c(c2)OCCO3)c(=O)n(C)c1=O | i | ? | 11.2µM | i | i
O=C(Cc1ccc(F)cc1)N/N=C/c1ccccn1 | i | i | i | i | i
CC1CCC(C(C)C)C(OC(=O)C[n+]2cccc(C(N)=O)c2)C1 (configuration not stated) | i | i | i | i | i
Cc1cccc(OCCCn2c(=O)sc3ccccc32)c1 | i | 8.9µM | i | ? | i
CC(C)C[C@H](NC(=O)[C@H](CCc1ccccc1)NC(=O)CN1CCOCC1)C(=O)N[C@@H](Cc1ccccc1)C(=O)N[C@@H](CC(C)C)C(=O)[C@@]1(C)CO1 | nt | nt | nt | nt | i
COc1ccccc1NC(=S)N(CCCN1CCOCC1)Cc1cn(C)c2ccccc12 | i | ? | i | ? | i
C/C(=C\C[Si](C)(C)C)CC[C@H](O)C1=CCCCC1=O | nt | i | i | nt | nt
N#CCCn1c(=O)c(-c2cccs2)nc2cnc(N3CCOCC3)nc21 | nt | i | i | nt | nt
COc1ccc2nc(C)c3c(c2c1)OC(C(C)(Cl)Br)C3 (configuration not stated) | i | 5µM | i | ? | i
SMILES | HEK293 tox | RORgamma inh | Gal4-VP16 FLuc | GLP1R inv ag | GLP1R ag
Cc1ccc(C2c3[nH]c4ccccc4c3CCN2C(=O)CSc2ccccc2)cc1 (configuration not stated) | i | nt | nt | ? | nt
CCc1cccc(C)c1NC(=O)c1cc(CN2CCCC2)on1 | i | nt | nt | i | nt
CC(C)[C@H](NC(=O)c1ccccc1)C(=O)NC1=NCCS1 | i | nt | nt | i | i
CS(=O)(=O)N(CCc1ccccc1)CC(=O)Nc1ccc(OCc2ccccc2)cc1 | i | i | i | 11µM | i
COc1ccccc1N1CCN(C(=O)c2cnn(C(C)(C)C)c2C2CCN(C(=O)OC(C)(C)C)CC2)CC1 | i | nt | nt | i | nt
CCC(C)C(NC(=O)OC(C)(C)C)C(=O)NC1COC2CC(n3ccc(=O)[nH]c3=O)OC12 (configuration not stated) | nt | i | i | nt | nt
COc1ccc2c(c1)[C@H]1[C@H](CO2)[C@H](c2ccccc2)[C@]2(C)C(=O)Nc3ccc(Br)cc3C(=O)N12 | i | nt | nt | 5.62µM | i
CCc1cc(C(=O)Nc2ccc(OC)nc2)sc1C | i | nt | nt | ? | i
Cc1ccc(Cc2cnc(NC(=O)/C(C#N)=C/c3ccc(-c4ccccc4[N+](=O)[O-])o3)s2)cc1 | i | 2.24µM | 4.47µM | i | i
CC(OC(=O)CCc1nc2ccccc2c(=O)[nH]1)C(=O)c1ccc(C(C)(C)C)cc1 (configuration not stated) | i | ? | 5.62µM | i | i
CC(C)(C)OC(=O)CNC(=O)c1[nH]cnc1C(=O)NC(c1ccccc1)c1ccccc1 | ? | 6.3µM | ? | ? | i
Cc1noc(C)c1-c1ccc2ncnc(NCC3CCN(C)CC3)c2c1 | nt | i | i | nt | nt
C/C=C1\COC(C(=O)NCc2ccccc2)(C(F)(F)F)C=C1C=C(C)C (configuration not stated) | i | ? | ? | 10µM | i
COCCN1CCCC(CNCc2cn(C)nc2-c2ccc(Oc3ccccc3)cc2)C1 (configuration not stated) | ? | ? | i | ? | i
Cc1ccc2c(CN(C)Cc3ccc(Cl)cc3Cl)cc(=O)oc2c1 | i | i | i | 11µM | i
CC1=C(C)/C(=N/OC(=O)c2cccc([N+](=O)[O-])c2)C=CC1=O | ? | 3.5µM | 3.5µM | i | i
C[n+]1c(/C=C/c2ccc(O)cc2)ccc2ccccc21 | ? | i | i | i | i
C=C(C)CC(C)(C)C | nt | i | i | nt | nt
COc1ccc(C2(C(=O)NCCN3CCOCC3)CCOCC2)cc1 | i | i | i | i | i
CN(Cc1nc(-c2cccnc2)no1)S(=O)(=O)c1ccc(Br)cc1 | i | i | 11.2µM | i | i
Cc1ccc(CSC(Nc2ccc(F)cc2)=C(C#N)C#N)cc1 | i | ? | 25µM | ? | i
CCC(CC)C(=O)N(C)c1c(C)nc2c(OCc3cc(Cl)cc(Cl)c3)cccn12 | i | nt | nt | 11.2µM | i
C[C@@H]1CC[C@@]2(OC1)OC1CC3C4CC=C5CC(O)CCC5(C)C4CCC3(C)C1[C@@H]2C (some centres not stated) | nt | i | i | nt | nt
CCc1cccc(N2C(=O)CSC23C(=O)Nc2ccccc23)c1 (configuration not stated) | i | nt | nt | i | i
COc1ccc(-c2nc3cnc(OC)nc3n(C)c2=O)cc1 | nt | i | i | nt | nt
SMILES | HEK293 tox | RORgamma inh | Gal4-VP16 FLuc | GLP1R inv ag | GLP1R ag
S=C1SCN(Cc2cccs2)CN1Cc1cccs1 | ? | nt | nt | ? | i
Cc1nc2cccnc2n1C1CCN(C(=O)Nc2ccc(Cl)cc2)CC1 | i | nt | nt | i | nt
COCCNc1nnc(SCC(=O)Nc2sc3c(c2C(=O)c2ccccc2)CCCC3)s1 | ? | 16µM | ? | ? | i
CCCc1ccc(O)c(N=Cc2cc(Br)cc(OCC)c2O)c1 | i | 7.08µM | 12.6µM | ? | i
Cc1c(C)c2cc(Cl)c(OCC(=O)Nc3ccccn3)cc2oc1=O | i | nt | nt | i | i
NC(=O)COc1ccc(C(=O)/C=C2/C(=O)Nc3ccccc32)cc1 | ? | 7.94µM | ? | ? | i
CC(C)(C)C1CCc2nc(NC(=O)c3cccc(Cl)c3)sc2C1 (configuration not stated) | i | nt | nt | ? | nt
CC(C)C[C@@H]1NC(=O)[C@H](Cc2ccccc2)N(C)C(=O)[C@H](C)NC(=O)c2ccccc2NC(=O)[C@H](Cc2ccc(O)cc2)N(C)C1=O | ? | i | i | 10µM | i
